ABHD5 PLIN5 PPI: ABHD5-PLIN5 protein interaction inhibition; inhibition, % at 4 µM; Split G. princeps luciferase complementation, luminescence, 4 h; 0.78% of 360,000 active; AID 602281;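 active = inhibition above the mean inhibition across every tested compound plus 3 SD, cut at about 22% in these data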;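 note: 0% = DMSO only wells and the 100% control is not disclosed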
MBD2 DNA inh: MBD2-methylated oligo binding inhibition. Q9UBB5. TR-FRET, MBD2 binding to methylated oligonucleotide. inhibition, % at 4.4 µM. 0.31% of 370,000 active; in the data active = inhibition above about 13%
LEDGF integ inh: blocks HIV-1 LEDGF/p75-dependent DNA integration; AID 743269; inhibition, % at 3.7 µM; TR-FRET IN-LEDGF/p75 DNA integration, Eu/Cy5; 0.64% of 370,000 active;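 active = inhibition above the screen-wide mean plus 3 SD, cut at about 13% in these data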;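 note: signal is the Cy5 over europium emission ratio at 671 and 618 nm; 0% = plate median of compound wells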
PRMT1 inh: PRMT1 (human) inhibition, primary screen | recombinant PRMT1, activity-based probe fluorescence polarization | 1.3% of 370,000 active | AID 652257 | inhibition, % at 2.79 µM | Q99873;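 active = inhibition above about 21% made by adding two undisclosed values, limit read from the data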
Target sequence (Q99873 whole entry, looked up): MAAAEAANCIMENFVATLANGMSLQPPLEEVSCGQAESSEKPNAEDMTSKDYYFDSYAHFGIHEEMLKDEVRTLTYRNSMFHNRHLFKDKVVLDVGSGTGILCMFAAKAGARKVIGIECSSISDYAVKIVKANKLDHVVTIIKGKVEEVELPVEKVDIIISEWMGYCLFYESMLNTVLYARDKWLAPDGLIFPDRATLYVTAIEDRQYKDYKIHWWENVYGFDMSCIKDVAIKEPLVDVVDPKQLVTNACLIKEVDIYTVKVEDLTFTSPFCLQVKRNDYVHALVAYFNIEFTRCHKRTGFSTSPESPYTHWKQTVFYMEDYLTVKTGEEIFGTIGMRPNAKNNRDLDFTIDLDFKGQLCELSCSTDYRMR
rCAG RNA binder: binds r(CAG) RNA repeats | inhibition, % at 3 µM | r(CAG) RNA repeat, TO-PRO-1 dye displacement fluorescence | 1.3% of 370,000 active;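 active = inhibition above the plate cutoff, the mean of all test compounds on that plate plus 3 SD, cut at about 35% in these data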;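 note: 0% = DMSO alone and 100% = 100 µM mitoxantrone as full dye displacement; higher means more dye released from RNA so lower well fluorescence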
UHRF1 MBD2 ctr: UHRF1 methyl-DNA binding inhibition; Q96T88; UHRF1 binding to methylated oligo, TR-FRET; inhibition, % at 4.4 µM; 0.75% of 370,000 active; in the data active = inhibition above about 21%;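 note: UHRF1 SRA domain binding a hemimethylated CpG hairpin DNA probe; 0% = median of test compound wells and 100% = reference inhibitor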
PRMT1 confirm: confirmation of human PRMT1 inhibitors. shares compounds with PRMT1 inh. recombinant His-PRMT1, activity-based probe fluorescence polarization. inhibition, % at 2.79 µM. 42% of 3,300 active;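 active = mean inhibition across replicates above the hit cutoff derived for the earlier primary screen, cut at about 22% in these data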
* marks the source's active call; other numbers are inactive results. The list is not random: actives were taken first. Their share in the collection is about 4.1%.

Screening Cc1cccc(NC(=O)C2CC(=O)n3cnnc3S2)c1 (centres undefined) returned ABHD5 PLIN5 PPI 9.4, MBD2 DNA inh 10.1, LEDGF integ inh 0.0, PRMT1 inh 84.0*, rCAG RNA binder 13.1, UHRF1 MBD2 ctr 4.8 and PRMT1 confirm 60.4*.
For COC(=O)[C@]1(CNC(=O)NCCc2ccc(OC)c(OC)c2)CC(=O)N(C)[C@@H]1c1ccccc1 the results were MBD2 DNA inh -6.3, LEDGF integ inh 2.5, PRMT1 inh -0.7, rCAG RNA binder -1.6 and UHRF1 MBD2 ctr 0.5.
`C=C(C)c1cccc(C(C)(C)NC(=O)N2CCN(CC)CC2)c1` gave ABHD5 PLIN5 PPI 1.2, MBD2 DNA inh -4.0, LEDGF integ inh -1.5, PRMT1 inh -2.0, rCAG RNA binder -1.6 and UHRF1 MBD2 ctr 0.6.
`CC1(C(=O)NS(=O)(=O)c2ccccc2Cl)CCN1C(=O)Cc1ccccc1` (centres undefined) gave ABHD5 PLIN5 PPI 4.5, MBD2 DNA inh 0.7, LEDGF integ inh -4.8, PRMT1 inh -0.3, rCAG RNA binder 5.4 and UHRF1 MBD2 ctr -1.6.
`Cc1c(Cl)cnn1CC(=O)NC1C(=O)N2C(C(=O)O)=C(CSc3nnnn3C)CSC12` (centres undefined) gave ABHD5 PLIN5 PPI 9.3, MBD2 DNA inh 4.4, LEDGF integ inh 5.7, PRMT1 inh 62.5*, rCAG RNA binder 18.8, UHRF1 MBD2 ctr 15.5 and PRMT1 confirm 34.6*.
CC1CC2=C(NC(=S)NC2c2ccccc2F)/C(=C/c2ccccc2F)C1 (centres undefined) was read as ABHD5 PLIN5 PPI -2.9, MBD2 DNA inh -5.7, LEDGF integ inh 2.3, PRMT1 inh 49.5*, rCAG RNA binder 5.5, UHRF1 MBD2 ctr -4.9 and PRMT1 confirm 10.3.
Cc1ccc(CN(CC2CCCO2)C(=O)CN2C(=O)C(C(C)C)Oc3ccccc32)o1 (centres undefined) was read as ABHD5 PLIN5 PPI 8.9, MBD2 DNA inh 0.8, LEDGF integ inh -2.7, PRMT1 inh 32.2*, rCAG RNA binder -1.2, UHRF1 MBD2 ctr 0.2 and PRMT1 confirm 11.6.
O=C(CSC1=NNC(c2ccccn2)S1)Nc1ccccc1 (centres undefined) was read as ABHD5 PLIN5 PPI 9.7, MBD2 DNA inh -2.7, LEDGF integ inh -3.6, PRMT1 inh 66.2*, rCAG RNA binder 7.3, UHRF1 MBD2 ctr -6.1 and PRMT1 confirm 45.5*.
`CC(=O)OCC1=C(C(=O)O)N2C(=O)C(NC(=O)c3ccc(COc4cccc(Cl)c4Cl)o3)C2SC1` (centres undefined) gave ABHD5 PLIN5 PPI 17.2, MBD2 DNA inh -2.1, LEDGF integ inh 1.4, PRMT1 inh 36.8*, rCAG RNA binder 33.3, UHRF1 MBD2 ctr -1.9 and PRMT1 confirm 12.5.
Screening Cn1c(=O)oc2cc(S(=O)(=O)N3CCN(C(=O)C4CCCO4)CC3)ccc21 (centres undefined) returned MBD2 DNA inh -1.3, LEDGF integ inh -2.1, PRMT1 inh -7.3, rCAG RNA binder 1.1 and UHRF1 MBD2 ctr -0.5.
`O=C(Oc1nsnc1N1CCOCC1)N(c1ccccc1)c1ccccc1` gave ABHD5 PLIN5 PPI -2.7, MBD2 DNA inh -0.8, LEDGF integ inh -2.8, PRMT1 inh -0.9, rCAG RNA binder -6.6 and UHRF1 MBD2 ctr 0.7.
Screening O=C(CSc1nc2nc(-c3cccs3)cc(C(F)(F)F)c2c(=O)[nH]1)Nc1c(F)c(F)c(F)c(F)c1F returned ABHD5 PLIN5 PPI -1.9, MBD2 DNA inh 1.5, LEDGF integ inh -4.5, PRMT1 inh 1.1, rCAG RNA binder 13.0 and UHRF1 MBD2 ctr 0.1.
For CCC1(C)NC(=O)N(CC(=O)Nc2sc3c(c2C(=O)OC)CCCCC3)C1=O (centres undefined) the results were ABHD5 PLIN5 PPI -2.2, MBD2 DNA inh -5.2, LEDGF integ inh 1.8, PRMT1 inh 0.1, rCAG RNA binder 10.4 and UHRF1 MBD2 ctr -0.3.
Screening CC(=O)Nc1ccc(SC[C@H](Cc2ccccc2)N2CC[C@@H](C(C)(C)C)CCC2=O)cc1 returned ABHD5 PLIN5 PPI -7.2, MBD2 DNA inh -6.0, LEDGF integ inh 4.0, PRMT1 inh 51.5*, rCAG RNA binder 1.8, UHRF1 MBD2 ctr 1.9 and PRMT1 confirm 39.4*.
O=C(CSc1nc2ccccc2c(=O)[nH]1)c1cccs1 was read as ABHD5 PLIN5 PPI -6.0, MBD2 DNA inh -2.3, LEDGF integ inh -3.4, PRMT1 inh 3.6, rCAG RNA binder 4.5 and UHRF1 MBD2 ctr -2.8.
`CC(=O)Nc1ccc(SCCN2CC[C@@H](C)CCC2=O)cc1` gave ABHD5 PLIN5 PPI -12.6, MBD2 DNA inh -0.7, LEDGF integ inh -1.5, PRMT1 inh 24.9*, rCAG RNA binder -4.6, UHRF1 MBD2 ctr -4.2 and PRMT1 confirm 29.8*.
Screening O=C(NC1CC1)c1cc(=S)[nH]c2ccccc12 returned ABHD5 PLIN5 PPI -4.2, MBD2 DNA inh 0.6, LEDGF integ inh -3.4, PRMT1 inh 39.1*, rCAG RNA binder 1.2, UHRF1 MBD2 ctr -0.8 and PRMT1 confirm 18.9.
NC(Cc1ccc(O)c([N+](=O)[O-])c1)C(=O)O (centres undefined) was read as ABHD5 PLIN5 PPI 4.6, MBD2 DNA inh 2.1, LEDGF integ inh -0.6, PRMT1 inh -1.7, rCAG RNA binder -2.7 and UHRF1 MBD2 ctr 1.7.
For O=C(CSCc1ccco1)c1cccs1 the results were ABHD5 PLIN5 PPI -4.2, MBD2 DNA inh -2.3, LEDGF integ inh 6.5, PRMT1 inh 25.2*, rCAG RNA binder 8.2, UHRF1 MBD2 ctr 0.9 and PRMT1 confirm 70.4*.
For O=C(C1CCCN(C2CC(=O)N(c3ccc(Cl)cc3)C2=O)C1)N1CCCC1 (centres undefined) the results were ABHD5 PLIN5 PPI 8.4, MBD2 DNA inh 0.7, LEDGF integ inh -5.0, PRMT1 inh 29.6*, rCAG RNA binder -7.7, UHRF1 MBD2 ctr 3.8 and PRMT1 confirm 3.0.
For COc1ccc(Cn2c(O)c(C=Nc3ccc(OC)cc3)c3ccccc3c2=O)cc1 the results were ABHD5 PLIN5 PPI -1.6, MBD2 DNA inh -3.3, LEDGF integ inh 1.9, PRMT1 inh 1.6, rCAG RNA binder 1.8 and UHRF1 MBD2 ctr 4.8.
Cc1cc(F)ccc1S(=O)(=O)Nc1ncnc2sc3c(c12)CCC3 was read as ABHD5 PLIN5 PPI -16.4, MBD2 DNA inh 5.2, LEDGF integ inh -10.9, PRMT1 inh 4.2, rCAG RNA binder 33.2 and UHRF1 MBD2 ctr 5.6.
Screening CCOC(=O)CCCCCC(=O)Nc1ccc2c(c1)C(=O)N([C@H](C)CO)C[C@@H](C)[C@@H](CN(C)S(=O)(=O)c1ccc(C)cc1)OCCCC[C@H](C)O2 returned MBD2 DNA inh 3.9, LEDGF integ inh -0.3, PRMT1 inh -2.4, rCAG RNA binder 10.0 and UHRF1 MBD2 ctr 18.5.
O=C(CSC1=NNC(c2ccccn2)S1)Nc1cccc(Cl)c1 (centres undefined) was read as ABHD5 PLIN5 PPI -15.1, MBD2 DNA inh -0.8, LEDGF integ inh 5.4, PRMT1 inh 61.0*, rCAG RNA binder 11.7, UHRF1 MBD2 ctr -5.0 and PRMT1 confirm 40.9*.
